Data as given in PubChem BioAssay AID1461 (National Center for Advancing Translational Sciences (NCATS), 2008).
About 2,300 (1%) of roughly 220,000 compounds were called active. Inconclusive results (about 6%) are left out. Shown is part of a subset that was picked to be rich in actives. Unmarked numbers belong to inactive results. The call rests on the fitted dose curve; in most records, active means well fitted inhibition curve with a large enough effect; inconclusive means small, poorly fitted or top-dose-only effect, or effect the other way; inactive means no such curve, though single readings can be large or run the other way.

The compounds below were run against Neuropeptide S receptor (Homo sapiens) (UniProt Q6W5P4) (assay: qHTS Assay for Antagonists of the Neuropeptide S Receptor: cAMP Signal Transduction). Conditions: CHO-NPSR cells, cAMP TR-FRET, antagonist mode; series mostly up to 38.3 µM; activity change, negative = inhibition: at the top concentration.
Further: nearly all actives have a fitted effect of over 50% in size.
On the % scale 0 is the no-effect control and ±100 the full control effect; potency means the concentration at half of the fitted maximal effect.

Sequence of Neuropeptide S receptor (Homo sapiens) (Q6W5P4 whole entry, looked up): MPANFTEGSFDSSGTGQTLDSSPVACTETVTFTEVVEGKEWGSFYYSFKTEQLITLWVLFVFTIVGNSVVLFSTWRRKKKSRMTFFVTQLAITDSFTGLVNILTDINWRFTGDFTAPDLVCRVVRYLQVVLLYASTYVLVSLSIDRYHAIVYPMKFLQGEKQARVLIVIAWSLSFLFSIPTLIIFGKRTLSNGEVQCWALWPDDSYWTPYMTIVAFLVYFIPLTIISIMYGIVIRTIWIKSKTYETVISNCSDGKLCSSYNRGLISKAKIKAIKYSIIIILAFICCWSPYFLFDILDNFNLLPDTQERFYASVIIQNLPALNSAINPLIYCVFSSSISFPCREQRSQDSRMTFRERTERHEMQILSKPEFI

Q: How did the “activity change, negative = inhibition” value turn out when `O=C(Nc1ccc(S(=O)(=O)Nc2nccs2)cc1)c1cccc(S(=O)(=O)N2CCOCC2)c1` was run?
A: Its value is 3.35%.

Q: Which “activity change, negative = inhibition” value does the source give for `CC(=O)Nc1ccc(NC(=O)CSc2ncnc3c2cnn3Cc2ccccc2)cc1` here?
A: The value was 4.76%.

Q: How did the “activity change, negative = inhibition” value turn out when `COc1ccc(N2C(=O)c3ccccc3NC2c2ccc(OC)c(CN3CCOCC3)c2)cc1` (stereo unspecified) was run?
A: The value was -35.7%.

Q: `O=C(NNC(=O)c1csc(-c2cccnc2)n1)Nc1ccc(Cl)cc1` was tested. Which “activity change, negative = inhibition” value did it give?
A: The value was -1.58%.

Q: With `Cc1ccc(C2C3=C(Nc4[nH]n(-c5ccccc5)c(=O)c42)c2ccccc2C3=O)cc1` (stereo unspecified) as the compound, how does the “activity change, negative = inhibition” value read?
A: Its value is -43.2%.

Q: `Cn1c(SCC(=O)c2ccc(F)cc2)nnc1-c1ccccn1` was tested. Which “activity change, negative = inhibition” value did it give?
A: Its value is -7.53%.

Q: For `COc1cc(/C=N/O)ccc1OCc1ccc([N+](=O)[O-])cc1`, which “activity change, negative = inhibition” value is on record?
A: The value was -0.175%.

Q: `COC(C[C@@H](O)[C@H](C)[C@H](O)COCc1ccccc1)OC` was tested. Which “activity change, negative = inhibition” value did it give?
A: Its value is 21.1%.

Q: How did the “activity change, negative = inhibition” value turn out when `C/C(=N\OCC(=O)O)c1ccc(Cl)cc1` was run?
A: The value was 9.86% [at 7.67 µM].

Q: With `CC1CC2=C(CC1/C=N/NC(N)=S)C(C)(C)CCC2` (stereo unspecified) as the compound, how does the Potency read?
A: The Potency was 12.6 µM (active).

Q: With `O=C(CC(O)(C(F)(F)F)C(F)(F)F)Nc1ccc(Cl)c(Cl)c1` as the compound, how does the Potency read?
A: The Potency was 6.31 µM (active).

Q: With `O=c1c2cc(-c3ccccc3)sc2nc2n1N=C(c1cccs1)CS2` as the compound, how does the “activity change, negative = inhibition” value read?
A: Its value is 12.2%.

Q: For `CC(OC(=O)c1ccc(NS(=O)(=O)c2ccc3[nH]c(=O)[nH]c3c2)cc1)C(=O)Nc1cccc(Cl)c1Cl` (stereo unspecified), which “activity change, negative = inhibition” value is on record?
A: Its value is -9.26%.

Q: Which “activity change, negative = inhibition” value does the source give for `Nc1scc[n+]1Cc1cccc2cccnc12` here?
A: The value was -4.76%.

Q: With `O=C(Nc1ccc(Sc2ccc(Br)cc2)cc1)c1ccco1` as the compound, how does the “activity change, negative = inhibition” value read?
A: The value was -22.6% [at 46.1 µM].

Q: For `O=C(CSc1nc2ccccc2s1)Nc1ccc(C(=O)O)cc1`, which “activity change, negative = inhibition” value is on record?
A: Its value is -10.3%.

Q: How did the “activity change, negative = inhibition” value turn out when `CCN1CCN(c2ccc([N+](=O)[O-])cc2C(=O)c2ccc(Cl)cc2)CC1` was run?
A: The value was -24.6% [at 46.1 µM].

Q: How did the “activity change, negative = inhibition” value turn out when `CC1=NNC(=O)C1CCC(=O)N/N=C(\C)c1ccc(Cl)cc1` (stereo unspecified) was run?
A: The value was -8.4%.

Q: For `Cn1cnc(S(=O)(=O)Nc2ccc3c(c2)OCCO3)c1`, which “activity change, negative = inhibition” value is on record?
A: The value was 9.08%.

Q: `COc1ccc(C(=O)C2CCCN(Cc3ccc4nonc4c3)C2)c(C)c1` (stereo unspecified) was tested. Which “activity change, negative = inhibition” value did it give?
A: The value was -40.1%.

Q: For `Cc1ccc(NC(=O)C/C(N)=N/O)cc1Cl`, which “activity change, negative = inhibition” value is on record?
A: The value was -0.778% [at 7.67 µM].

Q: Which “activity change, negative = inhibition” value does the source give for `O=C(CCCl)Nc1ccc(S(=O)(=O)NCc2ccco2)cc1` here?
A: Its value is 9.32%.

Q: How did the “activity change, negative = inhibition” value turn out when `COC(C[C@H](O)CC(=O)COCc1ccccc1)OC` was run?
A: The value was 19.4%.

Q: Which “activity change, negative = inhibition” value does the source give for `COc1ccc2cc1Oc1ccc(cc1)C[C@H]1c3cc(c(OC)cc3CCN1C)Oc1c(O)c(OC)cc3c1[C@H](C2)N(C)CC3` here?
A: The value was 6.91%.

Q: Which “activity change, negative = inhibition” value does the source give for `Cc1ccc(S(=O)(=O)N2CC(=O)Nc3ccccc32)cc1C` here?
A: Its value is 6.63% [at 46.1 µM].

Q: `CC(=O)NCc1ccc(S(=O)(=O)NC2CCN(Cc3ccccc3)CC2)cc1` was tested. Which “activity change, negative = inhibition” value did it give?
A: Its value is 23.9%.

Q: For `COc1ccc(Br)c2c1C(=O)CC2`, which “activity change, negative = inhibition” value is on record?
A: Its value is -25.8%.

Q: How did the “activity change, negative = inhibition” value turn out when `COc1ccc(NC(=S)Nc2ccccc2Cl)cn1` was run?
A: Its value is 9.18%.

Q: For `COc1cccc(Nc2nc(N)c([N+](=O)[O-])c(NCc3ccco3)n2)c1`, which “activity change, negative = inhibition” value is on record?
A: The value was -26.4%.

Q: With `COc1ccc(CCNC(=O)C(=O)NCC2CCNCC2)cc1OC` as the compound, how does the “activity change, negative = inhibition” value read?
A: Its value is -20.8%.

Q: Which “activity change, negative = inhibition” value does the source give for `CCC1=NN2C(=N)/C(=C/c3cc(C)n(-c4ccccc4)c3C)C(=O)N=C2S1` here?
A: The value was 19.1%.

Q: Which “activity change, negative = inhibition” value does the source give for `O=C(Cn1cnc2cc([N+](=O)[O-])ccc2c1=O)NC(=O)NCc1ccccc1` here?
A: The value was 10.6%.

Q: Which Potency does the source give for `Cc1cccc2cc(CN(Cc3ccc4c(c3)OCO4)Cc3nnnn3C3CCCC3)c(=O)[nH]c12` here?
A: Its Potency is 12.6 µM (active).

Q: With `O=C1CCC(=O)N(O)CCCCCNC(=O)CCC(=O)N(O)CCCCCNC(=O)CCC(=O)N(O)CCCCCN1` as the compound, how does the “activity change, negative = inhibition” value read?
A: The value was 15.4%.

Q: `COc1ccc(C(CCN(Cc2ccc(OC)c(OC)c2)C(=O)CCl)c2ccccc2)cc1` (stereo unspecified) was tested. Which Potency did it give?
A: The Potency was 5.01 µM (active).

Q: For `O=C(NCC(c1cccs1)N1CCOCC1)c1cc(-c2ccccn2)nc2ccccc12` (stereo unspecified), which “activity change, negative = inhibition” value is on record?
A: The value was 7.93%.

Q: With `CC(C)n1c(CN2CCN(Cc3ccccc3)CC2)nc2ccccc21` as the compound, how does the “activity change, negative = inhibition” value read?
A: Its value is 15.9%.

Q: For `O=C(/C(=C/c1cccc(Cl)c1)c1nc2ccccc2[nH]1)c1ccccc1`, which Potency is on record?
A: Its Potency is 10 µM (active).

Q: For `CCOc1ccc(/C(O)=C2\C(=O)C(=O)N(c3ccc(OC)cc3)C2c2ccccc2[N+](=O)[O-])cc1` (stereo unspecified), which “activity change, negative = inhibition” value is on record?
A: Its value is 30.9%.

Q: With `Cn1c(SCC(=O)N2CCOCC2)nnc1-c1ccc2ncccc2c1` as the compound, how does the “activity change, negative = inhibition” value read?
A: Its value is 7.2%.

Q: How did the Potency turn out when `Cc1csc(Nc2ccc(Cl)cc2)[n+]1-c1ccc(Cl)cc1` was run?
A: The Potency was 10 µM (active).

Q: For `O=C(CNCc1cccs1)Nc1cc(S(=O)(=O)N2CCCC2)ccc1Cl`, which “activity change, negative = inhibition” value is on record?
A: The value was -21.1%.

Q: Which “activity change, negative = inhibition” value does the source give for `COc1ccc(/C(O)=C2\C(=O)C(=O)N(Cc3ccco3)C2c2ccc(OC)cc2OC)cc1` (stereo unspecified) here?
A: The value was -2.14% [at 46.1 µM].

Q: With `O=c1[nH]nc(SCCS(=O)(=O)c2ccc(F)cc2)n1-c1ccccc1C(F)(F)F` as the compound, how does the “activity change, negative = inhibition” value read?
A: Its value is 13.4%.

Q: For `Cc1ccc(C(=O)CS(C)(=O)=O)cc1`, which “activity change, negative = inhibition” value is on record?
A: Its value is -4.78% [at 46.1 µM].

Q: How did the “activity change, negative = inhibition” value turn out when `CC(=O)c1c(C)[nH]c(=S)c(C#N)c1-c1ccc(F)cc1` was run?
A: The value was -16.5%.

Q: With `O=C(Nc1ccccc1Cl)/C(Cl)=C(\Cl)S(=O)c1ccccc1` (stereo unspecified) as the compound, how does the Potency read?
A: Its Potency is 7.94 µM (active).

Q: For `COc1ccc(NC(=O)/C(Cl)=C(/Cl)S(=O)Cc2ccc(C)cc2)cn1` (stereo unspecified), which Potency is on record?
A: Its Potency is 1 µM (active).

Q: How did the “activity change, negative = inhibition” value turn out when `O=C(Cn1cnc2ccccc2c1=O)Nc1cccc(S(=O)(=O)N2CCCCC2)c1` was run?
A: Its value is -8.02%.

Q: For `COc1cc(C(CCN2CCN(c3ccccc3)CC2)c2c(OC)cc(OC)c3ccc(=O)oc23)cc(OC)c1OC` (stereo unspecified), which Potency is on record?
A: The Potency was 10 µM (active).

Q: Which “activity change, negative = inhibition” value does the source give for `Cc1ccc(CSCC(N)C(=O)O)cc1` (stereo unspecified) here?
A: Its value is 22.8%.
